From PubChem BioAssay
The list is not random: actives were taken first. Their share in the collection is about 6.9%.
Giardia killer – Small Molecules that selectively kill Giardia lamblia: qHTS; actives 0.15% (n = 340,000); activity change, % at 7.66 µM, hits read low; Giardia lamblia trophozoite viability; in the data active = activity change below about -80%; inconclusive = between about -30% and that limit;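 also: parasites exposed to compound for two days anaerobically before the ATP read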
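Media and compound were dispensed first, then trophozoites at 100 cells/well; plates sat 48 hrs at 37 deg C without oxygen before ATP luminescence reagent was added and read after 15-30 min at room temperature.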
S-ASM inh – Inhibitors of Secretory Acid Sphingomyelinase (S-ASM): qHTS. Sphingomyelin phosphodiesterase (Homo sapiens), P17405. actives 0.006% (n = 340,000). placental ASM, HMU-PC fluorogenic substrate, 60 min. Potency, µM (doses to about 57.5 µM), actives largely listed as inhibitors. AID 504937, 2011
Target sequence (P17405 47-631 limits assumed): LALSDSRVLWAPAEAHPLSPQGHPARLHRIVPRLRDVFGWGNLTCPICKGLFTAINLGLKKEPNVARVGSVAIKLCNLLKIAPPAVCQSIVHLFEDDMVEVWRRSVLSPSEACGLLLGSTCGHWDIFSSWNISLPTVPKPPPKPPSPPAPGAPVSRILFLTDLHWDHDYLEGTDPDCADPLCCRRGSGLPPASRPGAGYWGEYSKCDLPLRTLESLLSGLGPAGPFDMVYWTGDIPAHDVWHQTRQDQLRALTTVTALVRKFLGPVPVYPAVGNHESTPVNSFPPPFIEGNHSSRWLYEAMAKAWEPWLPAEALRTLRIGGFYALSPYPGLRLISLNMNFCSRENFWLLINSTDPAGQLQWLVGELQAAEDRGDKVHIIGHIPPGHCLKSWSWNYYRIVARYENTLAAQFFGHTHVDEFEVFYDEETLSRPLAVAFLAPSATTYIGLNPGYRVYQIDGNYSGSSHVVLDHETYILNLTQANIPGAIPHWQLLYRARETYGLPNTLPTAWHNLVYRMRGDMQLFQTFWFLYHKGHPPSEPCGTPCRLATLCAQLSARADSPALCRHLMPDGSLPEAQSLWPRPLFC
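Fluorescence read-out (Ex 386 nm, Em 447 nm) after stopping the reaction at pH 10. Enzyme: ASM from human placenta; substrate HMU-PC0, 9 uM final; 60 min, 37 °C. Compound preincubation 10 min, ambient temperature.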
KB-V1 MDR tox – qHTS assay for MDR1-selective chemotherapeutics: Primary screen using the drug-selected MDR subline cells KB-V1. KB-V1 MDR cells viability, CellTiter-Glo, 72 h. Potency, µM (highest dose often 46.1 µM), usual class: cytotoxic. actives 3.4% (n = 400,000); also: nearly all actives have a fitted effect of over 60% in size
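qHTS viability screen in drug-selected KB-V1 MDR cells: 72 h compound treatment at 37 degrees C, ATP luminescence end point.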
SW480 rereplic – A quantitative high throughput screen for small molecules that induce DNA re-replication in SW480 colon adenocarcinoma cells | AID 624297, 2012 | Potency, µM (series often up to 46.1 µM), usual class: activators | SW480 DNA re-replication, Hoechst DNA content imaging, 48 h | actives 1.8% (n = 340,000); also: nearly all actives have a fitted effect of over 55% in size
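Compounds, transferred as 23 nL by pin tool, were incubated with cells for 48 hr; DNA content per nucleus was then quantified by Hoechst staining and fluorescence plate imaging.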
KB-3-1 cytotox – qHTS assay for MDR1-selective chemotherapeutics: Primary screen using the parental adenocarcinoma cell KB-3-1; KB-3-1 viability, CellTiter-Glo ATP luminescence, 72 h; actives 1.4% (n = 400,000); Potency, µM (doses to about 46.1 µM), actives largely listed as cytotoxic; also: nearly all actives have a fitted effect of over 60% in size
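Cytotoxicity in the drug-sensitive parental line KB-3-1 was scored as loss of CellTiter-Glo luminescence following 72 h incubation with compound. Values come from curve fitting of normalized concentration-response data.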
MCF10A rereplic – A quantitative high throughput screen for small molecules that induce DNA re-replication in MCF 10a normal breast cells. MCF 10A DNA re-replication, Hoechst nuclear intensity, 48 h. Potency, µM (titrated, usually from 46.1 µM), usual class: activators. actives 2.9% (n = 350,000); also: nearly all actives have a fitted effect of over 50% in size
Numbers stand for hits; - = inactive; ? = inconclusive; . = no result shown. Unless noted, calls follow the shape of the dose curve; as a rule, active = well fitted curve in the direction sought with a large enough effect; inconclusive = small, poorly fitted or top-dose-only effect, or another doubt; inactive = no such curve, though single readings can be large; an effect the other way counts as inactive or inconclusive.

SMILES | Giardia killer | S-ASM inh | KB-V1 MDR tox | SW480 rereplic | KB-3-1 cytotox | MCF10A rereplic
CCN(CC)S(=O)(=O)c1c(OC)cc(C)c(Cl)c1C | - | - | - | 1.16µM | - | -
CC(C)NC(=O)c1cccc(C(F)(F)F)c1 | - | - | - | - | - | -
Cc1[nH][nH]c(=O)c1C(c1ccc(-c2ccc(F)cc2)o1)c1c(C)[nH][nH]c1=O | - | - | - | - | - | ?
COc1cccc(-c2nc(C(N)=O)c3c(n2)n(-c2ccc4c(c2)OCO4)c(=O)n3C)c1OC | . | . | ? | . | - | .
CCc1ccc(C2C(C(=O)O)c3ccccc3C(=O)N2C)cc1 (centres undefined) | - | - | - | - | - | -
CN(C)C(CNS(=O)(=O)c1ccc(Cl)cc1F)c1ccco1 (centres undefined) | - | - | 18µM | - | - | -
CCOC(=O)CC1(C)N(S(=O)(=O)c2ccc(C)cc2)c2ccccc2N1S(=O)(=O)c1ccc(C)cc1 | . | . | ? | . | - | .
COc1ccc(S(=O)(=O)Nc2cc3c(cc2C(C)=O)OCO3)cc1 | - | - | ? | ? | 7.31µM | 18.4µM
CC(C)NC(=O)NC(=O)COc1ccc(Br)cc1Br | - | - | ? | - | - | 23.1µM
CCC(=O)c1ccc(OCC(O)Cn2c(C)nc3ccccc32)cc1 (centres undefined) | - | - | 8.2µM | - | - | -
CCOC(=O)CSc1snnc1C | - | - | - | - | - | -
CC1(C)OC(=O)C2(Cc3c(F)cccc3N3CCCC32)C(=O)O1 (centres undefined) | - | . | . | . | . | .
CC(=O)c1c(C)oc2c1cc(NS(=O)(=O)c1ccc(C(C)(C)C)cc1)c1ccccc12 | . | . | - | . | - | .
CCOC(=O)C1CCN(c2cc(C)nc3cc(-c4cccc(F)c4)nn23)CC1 | - | - | - | ? | - | 4.1µM
CCOC(=O)[C@]12CCC=C1N(Cc1ccc(Cl)cc1Cl)C(=O)[C@H](CC(=O)N1CCN(C(=O)c3ccco3)CC1)C2 | . | . | 10µM | . | - | .
CCCCOCCCNC(=O)C[C@@H]1C[C@@]2(C(=O)OCC)CCCC=C2N(Cc2cccc3ccccc23)C1=O | . | . | 18µM | . | ? | .
C=CCNC(=O)C1CC1(c1cccc(C)c1)c1cccc(C)c1 (centres undefined) | - | - | ? | - | - | -
CC1CC(C)(C)NC(=S)N1CCC(=O)NCc1ccc(Cl)cc1 (centres undefined) | - | - | ? | - | - | -
CCOC(=O)c1cnc2c(-c3ccccc3)cnn2c1C | - | - | - | - | - | -
COc1ccccc1-c1c(C(F)(F)F)oc2cc(OS(C)(=O)=O)ccc2c1=O | - | - | 20.6µM | - | ? | -
O=C(c1cccs1)c1no[n+]([O-])c1C(=O)c1cccs1 | - | - | ? | 13µM | ? | 12µM
Cc1ccc(OCCCn2c(-c3ccc(Cl)cc3)nc3ccccc3c2=O)c(C)c1 | . | . | ? | . | - | .
CC(=O)Nc1ccc(NC(=O)C(C)OC(=O)/C(C#N)=C/c2ccc(N(C)C)cc2)cc1 (centres undefined) | - | - | - | - | - | -
Cc1cc(C)c2c(N)c(C(=O)Nc3ccccc3Cl)sc2n1 | - | - | - | ? | - | 12µM
CCOC(=O)c1sc(N)c(C(=O)Nc2ccccc2OC)c1C | - | - | 10µM | 16µM | ? | 10µM
CCc1cccc2c(N=O)c(O)[nH]c12 | - | - | 16µM | - | ? | -
CCc1c(C(=O)NCc2ccccc2Cl)[nH]c(C)c1C(C)=O | - | - | 7.31µM | - | - | ?
CC(C)Nc1ccc(-c2nc(-c3ccco3)no2)cc1[N+](=O)[O-] | . | . | - | . | - | .
